# Data published in paper PMC4336329 (PLoS ONE, 2015).
# About 14,000 (4.5%) of roughly 310,000 compounds showed an effect of 50% or more. The effect is printed as a negative number. The list comes from a sample in which strong results are over-represented; it also holds similar structures and randomly drawn compounds.
# Target: human ether-à-go-go-related gene (hERG) potassium channel (human, UniProt Q12809)
# Assay: primary screen, population patch clamp on CHO cells stably expressing hERG; higher = less effect of the substance
# 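Further: peak tail current of the secondary pulse compared with the same well before compound.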
# human ether-à-go-go-related gene (hERG) potassium channel, sequence (Q12809 whole entry, looked up): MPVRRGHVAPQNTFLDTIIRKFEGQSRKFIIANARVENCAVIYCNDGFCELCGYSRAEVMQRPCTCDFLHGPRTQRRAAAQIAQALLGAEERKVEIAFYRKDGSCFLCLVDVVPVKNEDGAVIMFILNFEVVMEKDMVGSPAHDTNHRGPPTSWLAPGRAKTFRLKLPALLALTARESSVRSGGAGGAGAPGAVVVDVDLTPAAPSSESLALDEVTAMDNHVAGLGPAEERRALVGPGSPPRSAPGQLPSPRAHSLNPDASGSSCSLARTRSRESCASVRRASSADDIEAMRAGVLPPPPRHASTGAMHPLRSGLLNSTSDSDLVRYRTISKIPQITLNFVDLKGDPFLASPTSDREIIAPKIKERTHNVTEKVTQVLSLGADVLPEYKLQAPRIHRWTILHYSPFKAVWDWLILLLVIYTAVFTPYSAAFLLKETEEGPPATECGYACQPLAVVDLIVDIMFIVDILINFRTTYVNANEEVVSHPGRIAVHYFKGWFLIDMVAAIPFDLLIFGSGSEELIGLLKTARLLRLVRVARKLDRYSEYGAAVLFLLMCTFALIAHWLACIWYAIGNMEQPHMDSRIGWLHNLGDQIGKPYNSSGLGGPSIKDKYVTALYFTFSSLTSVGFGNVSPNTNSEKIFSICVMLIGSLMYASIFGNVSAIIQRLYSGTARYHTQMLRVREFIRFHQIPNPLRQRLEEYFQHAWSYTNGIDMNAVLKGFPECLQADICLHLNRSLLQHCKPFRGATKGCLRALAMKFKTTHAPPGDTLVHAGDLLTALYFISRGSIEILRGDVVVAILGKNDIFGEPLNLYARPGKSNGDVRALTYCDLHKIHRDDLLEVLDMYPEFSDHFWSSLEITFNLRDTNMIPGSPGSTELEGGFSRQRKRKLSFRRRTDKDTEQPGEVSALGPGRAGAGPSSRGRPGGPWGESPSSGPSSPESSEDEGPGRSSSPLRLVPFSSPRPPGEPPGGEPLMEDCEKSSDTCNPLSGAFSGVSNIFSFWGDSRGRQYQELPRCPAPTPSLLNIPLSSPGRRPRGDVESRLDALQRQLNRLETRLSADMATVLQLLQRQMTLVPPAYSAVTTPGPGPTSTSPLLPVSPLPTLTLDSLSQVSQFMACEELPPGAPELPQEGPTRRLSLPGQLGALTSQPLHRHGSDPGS
row,Compound,"hERG current change (%, negative = inhibition) at 10uM"
1,O=S(=O)(Nc1ccc(-c2ccc3nncn3n2)cc1)c1cccs1,15.4%
2,CCOC(=O)c1nnn2c1nc(N1CCOCC1)c1ccccc12,-20.4%
3,CCOc1cccc(=O)c2c(C)n(CC3CCCO3)c(C)c12 (centres unmarked),-2.39%
4,Fc1cccc(Cc2noc(CN3CCCCC3CCc3ccccn3)n2)c1 (centres unmarked),0.789%
5,COc1cc2c(C(=O)N3CCN(c4cccc(Cl)c4)CC3)cn(C)c(=O)c2cc1OC,-53.1%
6,Br.c1ccc(-c2ccccc2OCc2nnc3n2CCC3)cc1,16.3%
7,COc1ccc(/C=C(\C#N)C(=O)Nc2cc(S(=O)(=O)N3CCCCC3)ccc2N2CCCCC2)cc1,6.92%
8,O=C(CN1CCN(C(c2ccccc2)c2ccccc2)CC1)NC(=O)NCc1ccco1,-5.1%
9,Cc1cc(NC(=O)COc2c(C)cccc2C)no1,22.3%
10,COc1ccc(-c2nc(CN3CCC(c4ccccc4)CC3)c(C)o2)cc1OC,-37.7%
11,CCOc1ccc(Nc2nc(N)nc(CN3CCN(c4ccccc4F)CC3)n2)cc1,-80.8%
12,CCOC(=O)c1cc(C(=O)Nc2sc3c(c2C#N)CCCC3)nn1C,12.4%
13,COc1ccc(-c2csc(COC(=O)C(C)(C)C)n2)cc1,18%
14,O=C(N/N=C/c1ccc[nH]1)c1ccncc1,20.2%
15,Cc1cc2nnc(SCC(=O)Nc3cc(S(=O)(=O)N4CCOCC4)ccc3Cl)n2c2ccccc12,-20.5%
16,C[Se]C[C@@H](N)C(=O)O.Cl,12.3%
17,O=C(CCN1C(=O)C2C3C=CC(C3)C2C1=O)N1CCN(c2ccc(F)cc2)CC1 (centres unmarked),-25.8%
18,Cc1nc(NCCCO)c(C#N)c2c1COC(C)(C)C2,-15%
19,CC(=O)c1c(C)[nH]c(C(=O)Nc2nc(-c3ccc(-c4ccccc4)cc3)cs2)c1C,19.3%
20,COc1cc(-c2nnc(COC(=O)c3ccc(C)o3)o2)cc(OC)c1OC,7.46%
21,COc1ccc(NC(=O)NC2(C(=O)N3CCN(C)CC3)CCCCC2)cc1,9.88%
22,Cc1ccc2c(c1)N(C)/C(=C/c1cccc[n+]1CCO)S2.[I-],-9.09%

row,Compound,"hERG current change (%, negative = inhibition) at 10uM"
1,COc1cc(C2C(C#N)=C(N)Oc3c2c(-c2ccccc2)nn3-c2ccccc2)cc(OC)c1OC (centres unmarked),-65%
2,O=C(NNc1ccccc1[N+](=O)[O-])Nc1cccc(Cl)c1,19.3%
3,O=C(Nc1cccnc1)c1cccnc1Cl,4.09%
4,Cc1cc(C)c(NC(=O)CCCN2CCOCC2)c(C)c1,13.1%
5,CCOC(=O)C1=C(CC)Nc2ccccc2N=C1NC(=O)c1oc2ccccc2c1C,12.6%
6,COCC(C)n1c(SCc2ccc(C(=O)OC)o2)nc2ccccc2c1=O (centres unmarked),-8.61%
7,O=C(C1CCC1)N1CCN(c2ccc(C(F)(F)F)cc2[N+](=O)[O-])CC1,-64%
8,Cc1sc2nc(SCC(=O)N3CCN(CCO)CC3)n(-c3ccccc3)c(=O)c2c1C,-3.7%
9,COc1ccc(C(=O)OCc2c(C)noc2C)cc1,12.9%
10,CC(NC(=O)C1CCN(S(=O)(=O)c2cc([N+](=O)[O-])ccc2Cl)CC1)c1ccccc1 (centres unmarked),11.5%
11,COc1ccc(C(=O)NC(=S)NCc2cccnc2)cc1Cl,-1.7%
12,CCC(=O)N1CCc2cc(S(=O)(=O)CCC(=O)NCc3cccc(OC)c3)ccc21,13.8%
13,Cn1c(=O)cc(OCC(=O)N2CCN(c3ccccc3F)CC2)c2ccccc21,-17.5%
14,CCc1cccc(C)c1NC(=O)CN(C)S(=O)(=O)c1ccc(-c2ccc(=O)[nH]n2)s1,-55.3%
15,O=C(NCCn1cccn1)C1CCC(=O)N(CCc2ccc(Cl)cc2)C1 (centres unmarked),5.51%
16,Cc1ccc(S(=O)(=O)N2CCN(C(=O)c3cccc(-n4cccc4)c3)CC2)cc1,-51.3%
17,Cc1nn(C)c(C(=O)NNC(=S)NCc2ccco2)c1Cl,7.69%
18,CCOC(=O)c1nn(-c2cccc(C)c2)c2nnc(Cc3ccc(C)cc3)c(=O)n12,-16.1%
19,CCOC(=O)C(C)On1c(-n2nc(C)cc2C)nc2ccccc2c1=O (centres unmarked),9.29%
20,CCCCn1cnc2sc3c(c2c1=N)CCCC3,-52.1%
21,CSCC(C)N1CCC(CO)(CCc2ccccc2)CC1 (centres unmarked),-29.4%
22,Cc1c(CN2CCC(CO)(Cc3ccccc3)CC2)c2ccccc2n1C,-37.8%
